Screening results from PubChem BioAssay.
Hits are enriched below; roughly 19% of the tested compounds scored in any of these assays.
HT1080 IDH1KD tx – toxicity to HT-1080 IDH1 knockdown cells (counter line); HT-1080 IDH1 knockdown viability, ATP luminescence, 48 h; Potency, µM (doses to about 46.1 µM), for the others: at the highest dose activity, negative = toxicity, most hits filed as cytotoxic; AID 686971; hit rate 2% among 360,000;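 also: potency is read from the fitted curve at half-maximal effect; 0% = DMSO wells and -100% = cell-free medium wells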
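After a 2 h attachment period, IDH1KD HT-1080 cells took pin-transferred compound for 48 h at 37 °C; ATP-based luminescence after 10 min room-temperature reagent incubation reported viability.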
IL1B secr inh – inhibitors of inflammasome signaling (IL-1 beta secretion). THP-1 LPS/ATP IL-1B secretion, AlphaLISA, 16 h; stronger effect = lower value. activity change, % at 57.5 µM. hit rate 4.7% among 360,000. AID 743279; in the data active = activity change below about -50%; inconclusive = mostly about -30% to -49%
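Secreted IL-1B measured by AlphaLISA bead assay after 16 h compound exposure of THP-1 cells; compounds (final up to 57.5 uM) added 1 h before LPS (250 ng/mL) and ATP (1.25 mM) stimulation; lower signal means less secretion.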
DT40 TDP1 no CPT – qHTS for Inhibitors of human tyrosyl-DNA phosphodiesterase 1 (TDP1): qHTS in cells in absence of CPT; DT40 Tdp1-/- hTDP1 cells, no CPT, ATP luminescence, 48 h; Potency, µM (doses to about 46.2 µM), without a hit: at the top dose activity change, negative = growth inhibition, most hits filed as inhibitors; hit rate 15% among 420,000; also: potency is read from the fitted curve at half-maximal effect; nearly all actives have a fitted effect of over 55% in size
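No-CPT arm: Tdp1-/-;hTDP1 DT40 cells (400/well) plus compounds, incubated ≥48 hr at 37 °C. Readout CellTiter-Glo luminescence.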
HT1080NT lethal – kills 2HG-producing HT-1080-NT fibrosarcoma cells; HT-1080-NT fibrosarcoma viability, CellTiter-Glo ATP luminescence, 48 h; AID 686970; hit rate 1.6% among 360,000; Potency, µM (titrated, usually from 46.1 µM), inactives show at the top dose activity, negative = less viability, hits mostly cytotoxic;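 also: NT is the 2HG producing partner of a matched IDH1 knockdown line; potency is read from the fitted curve at half-maximal effect; 0% = DMSO-treated cells and -100% = media-only wells without cells; nearly all actives have a fitted effect of over 55% in size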
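Luminescent CellTiter-Glo readout after 48 hours of compound exposure at 37 degrees C defined viability of HT-1080-NT cells. Activity was normalized to DMSO wells and cell-free media wells; concentration-response curves were fitted and assigned curve classes.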
DT40 TDP1 CPT – DT40-hTDP1 cell growth loss with CPT. Potency, µM (doses to about 46.2 µM), for the others: at the top dose activity change, negative = growth inhibition, most hits filed as inhibitors. hit rate 12% among 420,000. chicken DT40 Tdp1-/-;hTDP1 cells + 20 nM CPT, ATP luminescence, 48 h; also: potency is read from the fitted curve at half-maximal effect; nearly all actives have a fitted effect of over 55% in size
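Chicken DT40 Tdp1-/- cells complemented with human TDP1, 400 cells/well, exposed to compounds plus 20 nM camptothecin for at least 48 h at 37 C; viability read as ATP content by CellTiter-Glo luminescence.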
* = called active by the depositor; u = inconclusive; x = not tested or not shown; ! = a repeat was not active; [ ] = another dose, or the depositor's remark. Unless noted, calls follow the shape of the dose curve; as a rule, active = well fitted curve in the direction sought with a large enough effect; inconclusive = small, poorly fitted or top-dose-only effect, or another doubt; inactive = no such curve, though single readings can be large; an effect the other way counts as inactive or inconclusive. Unless noted, % is scaled to controls: 0 for no effect and ±100 for the full control effect.

SMILES	HT1080 IDH1KD tx	IL1B secr inh	DT40 TDP1 no CPT	HT1080NT lethal	DT40 TDP1 CPT
COc1ccc2c(CNCCc3cccs3)c(C(=O)O)n(Cc3ccc(F)cc3Cl)c2c1	x	x	6.51µM*	x	8.2µM*
COc1ccc(CC(=O)NNC(=O)COc2ccc(F)cc2)cc1S(=O)(=O)N1CCOCC1	22.8%	-0.1	-24.5%	1.2%	-6.2%
CCCCN(C)CCNC(=O)c1cc2c(=O)[nH]c3ccccc3c2n1C	-9.7%	-16.3	-28.1%	-15.5%	4.8%
CCOC(=O)CC[C@H](NC(=O)Cn1cc(C)c(=O)[nH]c1=O)C(=O)OCC	4.9%	13.8	-17.0%	7.4%	-2.7%
N/C(Cc1ccc(Cl)cc1)=N\OC(=O)c1ccccc1	u	-19.8	u	u	u
CC(C)OCCCN1CN(S(=O)(=O)c2cccs2)c2nc3ccccc3nc21	-8.4%	-28.0	-23.6%	-1.0%	-13.6%
Cc1ccc(C)c(Cn2c(=O)n(CCCCC(=O)NCc3ccccc3Cl)c(=O)c3ccccc32)c1	x	x	7.31µM*	x	7.31µM*
O=C(O)CSc1cc(NS(=O)(=O)c2cccc([N+](=O)[O-])c2)c2ccccc2c1O	18.4µM*	-86.4*	1.84µM*	13µM*	2.31µM*
CC(=O)c1c(C(C)=O)c(C)n(-c2cccc([N+](=O)[O-])c2)c1C	-4.5%	-4.9	0.2%	-6.2%	-0.3%
COc1ccc(CNCC(O)COc2ccc(C(C)(C)c3ccccc3)cc2)cc1 (configuration not stated)	16.4µM*	-100.4*	u	20.6µM*	u
COCCNc1nc(NCc2ccccc2)c2cnn(C)c2n1	3.4%	1.1	u	-11.6%	-2.6%
Cc1cc(C)nc(N/N=C/c2ccccc2OCc2ccccc2)n1	0.5%	-9.7	u	-1.7%	u
CCCCN(C)CCNC(=O)c1nn(-c2ccc(OC)c(Cl)c2)c(=O)c2c1c1ccccc1n2C	x	x	18.4µM*	x	u
C[C@@H](C(=O)Nc1ccc2ccccc2c1)[C@@H]1C[C@@]1(C)[C@@H](N)c1ccccc1	-13.4%	-11.9	u	-1.6%	u
CCOC(=O)C(C(=O)N(C)C)c1ncc(C(F)(F)F)cc1Cl (configuration not stated)	11.1%	27.0	-15.7%	10.3%	1.6%
Cc1ccc(N2CCN(C(=O)c3nn(C)c4c3CS(=O)(=O)c3ccccc3-4)CC2C)cc1 (configuration not stated)	2.4%	-28.9	u	2.9%	20.6µM*!
C[C@@H](C(=O)NCCc1c[nH]c2ccccc12)[C@H]1C[C@]1(C)[C@H](NC(=O)OCc1ccccc1)c1ccccc1	-13.7%	-23.3	16.4µM*	-10.3%	6.51µM*
CCOc1ccc(C(=O)Nc2ccc3oc(-c4ccc5ccccc5c4)nc3c2)cc1	x	x	u	x	3.66µM*
O=C1CCCN1CCC1CCN(C2CC(=O)N(c3ccc(F)cc3)C2=O)CC1 (configuration not stated)	-29.5%	20.3	20.6µM*	2.4%	18.4µM*
Cc1cccc(/C=C/c2nc3ccccc3c(=O)[nH]2)c1	u	3.2	14.6µM*	u	20.6µM*
COc1ccc(C(=O)NCCC2=CCCCC2)cc1S(=O)(=O)N1CCOCC1	6.4%	22.6	-2.2%	2.3%	-0.2%
CC(C)(C)c1ccc(OCCCC(=O)Nc2nnc(C3CC3)s2)cc1	-7.9%	21.8	10.3µM*	-1.2%	u
COc1cccc2cc(-c3cn4c(n3)sc3cc(F)ccc34)c(=O)oc12	x	x	-4.0%	x	4.6%
CCOc1cccc(C(=O)Nc2ccc3oc(Cc4ccc(Cl)cc4)nc3c2)c1	u	-15.3	u	-26.7%	u
Cc1ccc(S(=O)(=O)Nc2ccccc2C(O)c2ccccc2)cc1 (configuration not stated)	-3.6%	-6.7	18.4µM*	-6.1%	u
SMILES	HT1080 IDH1KD tx	IL1B secr inh	DT40 TDP1 no CPT	HT1080NT lethal	DT40 TDP1 CPT
CCOC(=O)C1(Cc2ccccc2)CCN(Cc2cnn(C(C)C)c2)CC1	0.0%	32.5	-24.0%	0.2%	15.4%
CCc1ccc(NC(=O)Cn2c(=O)n(CCCC(=O)NCc3ccccc3OC)c(=O)c3ccccc32)cc1	x	x	-16.8%	x	-15.8%
O=C(c1ccccc1)N(Cc1ccc(F)cc1)Cc1nc2ccccc2c(=O)[nH]1	6.31µM*	21.1	-26.6%	7.08µM*	u
Cc1ccccc1CNc1nc(N(C)C)nc2c1cnn2C	x	x	u	x	-21.4%
Cc1cc(C)cc(OCCSc2nc3ccc(NC(=O)c4cccs4)cc3s2)c1	x	x	20.6µM*	x	u
Cn1c(CNC(=O)CCNC(=O)c2cccc(F)c2)cc(=O)n(C)c1=O	0.0%	-17.8	-1.0%	-6.6%	-8.9%
O=C(CN(C1CCCCC1)S(=O)(=O)c1ccccc1)NCC1CCCO1 (configuration not stated)	-0.8%	1.4	-2.5%	-0.2%	2.8%
COc1ccc(Cn2cc(CN3CC(N4CCN(CCO)CC4)CS3(=O)=O)nn2)cc1 (configuration not stated)	0.7%	16.6	-14.1%	20.6%	-0.8%
COc1ccc(-n2ccnc(NCc3ccc(C)cc3)c2=O)cc1OC	x	x	u	x	-26.9%
CCc1nc2ccc(C(=O)NCC3CCCCC3)cn2c1N(CCC(C)C)CCN(C)C	16.4µM*	18.2	25.9µM*	18.4µM*	18.4µM*
CCN(CC)C(=O)c1c(-c2ccccc2)oc2ccc(O)cc12	-5.6%	-16.0	u	-8.0%	-16.8%
O=C(Nc1ccc2oc(-c3cccnc3)nc2c1)c1cccnc1	-8.8%	-9.2	u	11.5%	-24.0%
CCOc1ccc(Sc2cc(C(=O)NCc3ccc(C)cc3)c3ccccc3n2)cc1	x	x	-22.0%	x	-23.5%
CC(Sc1nc2c(c(=O)[nH]1)CCCC2)C(=O)Nc1ccc(S(N)(=O)=O)cc1 (configuration not stated)	-1.5%	25.8	4.7%	-0.7%	0.1%
Cc1nnc(N2CCCC(C(=O)NCc3ccccc3)C2)c2nn(-c3ccccc3)c(C)c12 (configuration not stated)	x	x	-20.2%	x	-8.3%
O=C(Nc1ccc(F)c(Cl)c1)C1CCN(S(=O)(=O)c2ccc3c(c2)CCCN3C(=O)C2CCC2)CC1	x	x	11.6µM*	x	9.2µM*
O=C(CN1CCC(C(=O)O)CC1)Nc1ccccc1Oc1ccccc1	0.5%	26.8	-2.2%	11.1%	5.4%
O=C(CSc1nc(-c2ccc(F)cc2)[nH]c1-c1ccccc1)NCC1CCCO1 (configuration not stated)	x	x	16.4µM*	x	29.1µM*
O=C(c1ccc(NC(=S)NCc2ccc(Cl)cc2)cc1)N1CCCCC1	2.1%	7.2	23.1µM*	3.7%	u
